Results reported in PubChem BioAssay AID687001 (Broad Institute, 2013).
Measured potencies and affinities stand elsewhere. Active and inactive are the calls of the source.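 How the source made its calls: active means signal-lowering compounds whose fitted half-maximal concentration is at or below twice the top tested dose in every run; inconclusive means runs disagree, flat 30 to 70% inhibition, or poor curve fit; inactive means the rest.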

target: Protein S100-A4 (Homo sapiens) (UniProt P26447); assay: S100A4-myosin IIA binding inhibitor potency, dose response, biochemical, fluorescence polarization, cherry-picked hits (AID 687001); details: FP, S100A4/TAMRA-myosin IIA peptide binding; series mostly up to 11 µM
Sequence (P26447 whole entry, looked up): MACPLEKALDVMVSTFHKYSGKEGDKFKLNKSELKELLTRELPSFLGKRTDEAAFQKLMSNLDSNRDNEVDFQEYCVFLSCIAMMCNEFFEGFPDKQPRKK

SMILES	outcome
CCC12CCN(CC3(O)CC3)C(Cc3ccc(O)cc31)C2(C)C (stereo not given)	inactive
Cc1ccccc1C(=O)N1Cc2ccccc2-n2nncc2C1	inactive
CCN(CC)C(=O)[C@@H]1C=C2c3cccc4[nH]c(Br)c(c34)C[C@H]2N(C)C1	inactive
CCOC(=O)C1=C(N)OC2=C(C(=O)CC(C)(C)C2)C12C(=O)Nc1ccccc12 (stereo not given)	inactive
CCCCCSc1cc(O)c(C(CNC)C(C)C)cc1OC (stereo not given)	inactive
